Experimental data from PubChem BioAssay (EPA / NIEHS).
Several values for one entry are separate records, joined by “and”; a condition that tells them apart may be missing. Equal entries are not always repeated. Results filed as inconclusive are left out. Activity calls are given as the source filed them. How the source made its calls: active means hit-call score of the fitted dose curve at least 0.9, where 1 is the maximum; inconclusive means response in the unintended direction; inactive means score below 0.9.

Assay: ACEA_ER_AUC_viability: ACEA Biosciences xCELLigence Real-Time Cell Analysis on Estrogen Receptor Agonism for Viability (AID 2283782);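 further: continuous compound exposure with impedance area under curve over 80 h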
Experimental: ACEA_ER is a cell-based, single-readout assay that uses T47D, a human breast cell line, with measurements taken at 80 hours after chemical dosing in a 96-well plate, although TO2 (mc0.srcf) used a 384-well plate. Differences in plate size can be ignored given data normalization.ACEA_ER_AUC_viability is one of two assay component(s) measured or calculated from the ACEA_ER assay. It is designed to make measurements of real-time cell-growth kinetics, a form of growth reporter, as detected with electrical impedance signals by Real-Time Cell Electrode Sensor (RT-CES) technology.Data from the assay component ACEA_ER_AUC_viability was analyzed in the positive analysis fitting direction relative to DMSO as the negative control and baseline of activity. Using a type of growth reporter, loss-of-signal activity can be used to understand changes in the viability. Furthermore, this assay endpoint can be referred to as a secondary readout, because this assay has produced multiple assay endpoints where this one serves a viability function. To generalize the intended target to other relatable targets, this assay endpoint is annotated to the cell cycle intended target family, where the subfamily is cytotoxicity.
The xCELLigence system Multi-E-Plate stations were used to measure the time-dependent response to chemicals. Each compound was tested in an eight-point, 1:4 serial dilution series starting at a maximum final concentration of 100 uM. A maximum starting concentration of 0.5% DMSO was present in the 100 uM chemical samples and was diluted along with the test article dilution series. The screen was performed in biological duplicate using two separate, 96-well, E-Plates 96 for each dilution series (n = 2). Positive controls (MG132 and E2) and a negative control (assay media) were tested in quadruplicate on each testing plate. Then, 0.5% and 0.125% DMSO were tested in duplicates in each plate to serve as solvent controls for the 2 highest concentrations of testing compounds: 100 uM and 25 uM. Reference compounds were tested with 8 concentrations with 1:5 serial dilutions. All screening was carried out by ACEA Biosciences, Inc. (San Diego, CA). T-47D cells purchased from ATCC were maintained in RPMI1640 media supplemented with 10% characterized fetal bovine serum (FBS). Before screening, T-47D cells were preconditioned in assay medium: phenol red-free RPMI1640 supplemented with 10% charcoal-stripped FBS. Cells were then detached and seeded in E-Plates 96 in assay medium. After overnight monitoring of growth once every hour, compounds were added to […] cells and remained in the medium until the end of the experiment. Cellular responses were then recorded once every 5 min for the first 5 h, and once every hour for an additional 100 h.
In the case of `CCCCCCCCC(=O)NCc1ccc(O)c(OC)c1`, the AC50 is reported as 50 µM (active). For `CCOC(=O)CP(=O)(OCC)OCC`, the AC50 was 36.8 µM (active). In the case of `CC(C)(c1ccc(OCC2CO2)cc1)c1ccc(OCC2CO2)cc1` (stereo not given), the AC50 is reported as 82.5 µM (active). For `C=CC(=O)OCCCCCC(C)C`, the outcome was “inactive”. With `O=C(O)C(Cl)(Cl)Cl` the outcome was “inactive”. For `Nc1ccc(-c2ccc(N)c(Cl)c2)cc1Cl`, the outcome was “inactive”. In the case of `O=[N+]([O-])c1ccc2c3c(cccc13)CC2`, the outcome is reported as “inactive”. In the case of `C[C@@H](Oc1ccc(Cl)cc1Cl)C(=O)O`, the outcome is reported as “inactive”. With `COc1ccc(C(O)(c2cncnc2)C2CC2)cc1` (stereo not given) the AC50 was 67.6 µM (active). For `COP(=S)(OC)Oc1ccc(S(=O)(=O)N(C)C)cc1`, the outcome was “inactive”. With `O=C1C2(Cl)C3(Cl)C4(Cl)C(Cl)(Cl)C5(Cl)C3(Cl)C1(Cl)C5(Cl)C24Cl` (stereo not given) the AC50 was 10.4 µM (active) and 7.76 µM (active) and 8.91 µM (active). For `CC(=O)[O][Hg][c]1ccccc1`, the AC50 was 1.32 µM (active). With `CCOP(=S)(OCC)SCCS(=O)(=O)CC` the AC50 was 57.6 µM (active). In the case of `COc1ccccc1OC`, the outcome is reported as “inactive”. In the case of `Cc1cc(Cl)ccc1O[C@H](C)C(=O)O`, the outcome is reported as “inactive”. For `CCCCCCCCCl`, the outcome was “inactive”. For `CC(=[OH+])/C=C(/C)[O-].CC(=[OH+])/C=C(/C)[O-].CC(=[OH+])/C=C(/C)[O-].[Al]`, the AC50 was 72.6 µM (active). In the case of `CCC(C)(C)c1ccc(O)c(C(C)(C)CC)c1`, the AC50 is reported as 14.9 µM (active). For `O=C1C(Cl)=C(Cl)C(=O)c2ccccc21`, the AC50 was 16.7 µM (active). With `CCOP(=S)(OCC)Oc1ccc(S(C)=O)cc1` (stereo not given) the outcome was “inactive”. In the case of `C=CCc1ccc(OC)cc1`, the outcome is reported as “inactive”. For `[O-][Cl+2]([O-])O`, the outcome was “inactive”. In the case of `ClC1(Cl)C2(Cl)C3(Cl)C4(Cl)C(Cl)(Cl)C5(Cl)C3(Cl)C1(Cl)C5(Cl)C24Cl` (stereo not given), the outcome is reported as “inactive”. In the case of `CCOC(=O)/C=C(C)/C=C/C[C@@H](C)CCCC(C)C`, the AC50 is reported as 87.8 µM (active). For `CCOC(=O)Nc1cccc(OC(=O)Nc2ccccc2)c1`, the outcome was “inactive”. In the case of `O=P(O)(O)c1ccccc1`, the outcome is reported as “inactive”. In the case of `CCCCCCCCCCCCCCCC[n+]1ccccc1`, the AC50 is reported as 5.69 µM (active). With `COP(=O)(OC)OC` the outcome was “inactive”. In the case of `O=CC=O`, the outcome is reported as “inactive”. In the case of `COc1ccc(C=O)cc1`, the outcome is reported as “inactive”. With `COP(=S)(OC)Oc1ccc(Sc2ccc(OP(=S)(OC)OC)cc2)cc1` the AC50 was 85.5 µM (active). In the case of `ClC1=C(Cl)[C@]2(Cl)[C@H]3[C@H]([C@H]4C=C[C@H]3C4)[C@@]1(Cl)C2(Cl)Cl`, the AC50 is reported as 83.2 µM (active). In the case of `O=C(Nc1ccc2[nH]ccc2c1)c1cc2cc(F)ccc2n1Cc1cccc(F)c1`, the AC50 is reported as 12.4 µM (active). In the case of `CC(C)(OO)c1ccccc1`, the AC50 is reported as 14.7 µM (active). With `O=P(O)(O)CN(CP(=O)(O)O)CP(=O)(O)O` the outcome was “inactive”. With `C[C@@H]1C[C@@H]([C@H](O)CC2CC(=O)NC(=O)C2)C(=O)[C@@H](C)C1` the AC50 was 522 nM (active) and 1.49 µM (active). With `CC(=[OH+])/C=C(/C)[O-].CC(=[OH+])/C=C(/C)[O-].CC(=[OH+])/C=C(/C)[O-].[Fe]` the outcome was “inactive”. In the case of `Clc1ccc(COC(Cn2ccnc2)c2ccc(Cl)cc2Cl)cc1` (stereo not given), the AC50 is reported as 21.5 µM (active). With `Oc1c(I)cc(I)cc1I` the AC50 was 87.9 µM (active). In the case of `COC[C@H](C)N(C(=O)CCl)c1c(C)csc1C`, the outcome is reported as “inactive”.
